Measured values published in PubChem BioAssay AID651699 (Sanford-Burnham Center for Chemical Genomics, 2012).
Out of some 360,000 compounds screened, about 2,100 (0.58%) were called active. The sample as a whole holds a higher share of actives than the screen did. Values without a mark were called inactive. No stated cut-off is given here; in the data, active means inhibition above about 36%; inactive means the rest.

target: NEDD8-conjugating enzyme Ubc12 (Homo sapiens) + NEDD8-activating enzyme E1 regulatory subunit (Homo sapiens) (UniProt P61081+Q13564); assay: inhibitors of cullin neddylation, primary screen, biochemical, TR-FRET, uHTS, NAE and Ubc12 (AID 651699); settings: at 25 µM, active compounds read high
Sequence (P61081 whole entry, looked up): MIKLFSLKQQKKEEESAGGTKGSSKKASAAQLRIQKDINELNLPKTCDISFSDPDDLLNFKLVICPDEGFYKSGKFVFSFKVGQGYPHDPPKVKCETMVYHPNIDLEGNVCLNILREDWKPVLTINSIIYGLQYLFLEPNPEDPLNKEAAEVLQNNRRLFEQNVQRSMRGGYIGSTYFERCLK
Sequence (Q13564 whole entry, looked up): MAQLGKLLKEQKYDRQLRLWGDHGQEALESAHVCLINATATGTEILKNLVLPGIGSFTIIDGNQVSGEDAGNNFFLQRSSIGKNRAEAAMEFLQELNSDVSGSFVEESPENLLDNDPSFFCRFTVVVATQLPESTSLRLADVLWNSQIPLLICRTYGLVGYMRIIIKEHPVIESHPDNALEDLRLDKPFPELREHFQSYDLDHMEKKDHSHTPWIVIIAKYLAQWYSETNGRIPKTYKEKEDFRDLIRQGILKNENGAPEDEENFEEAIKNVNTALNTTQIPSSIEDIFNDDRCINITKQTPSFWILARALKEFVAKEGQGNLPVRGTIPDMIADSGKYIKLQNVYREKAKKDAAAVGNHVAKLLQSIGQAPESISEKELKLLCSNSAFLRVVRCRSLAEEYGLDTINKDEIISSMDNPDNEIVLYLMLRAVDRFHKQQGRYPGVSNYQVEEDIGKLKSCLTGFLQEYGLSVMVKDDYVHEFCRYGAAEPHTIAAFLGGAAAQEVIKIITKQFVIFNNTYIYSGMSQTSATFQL

Row | SMILES | inhibition
1 | CCN(/N=C/c1ccccc1)c1cc(=O)n(C)c(=O)[nH]1 | 14.3%
2 | N#Cc1cccc(OC(=O)c2ccc3c(=O)n4c(nc3c2)CCC4)c1 | -4.93%
3 | O=C(c1cc2ccccc2s1)N1CCN(c2ccccn2)CC1 | -7.27%
4 | Cc1cc(=O)[nH]c(Nc2cccc(Br)c2)n1 | -6.28%
5 | COc1cccc(C(=O)N/N=C(\C)c2cccc(NC(=O)c3ccc(F)cc3)c2)c1OC | -8.13%
6 | COc1ccc(CCN2C(=O)C3CC=C(C)CC3C2=O)cc1OC (stereo unspecified) | 1.1%
7 | Cc1ccc(NN=Nc2nc3c([nH]2)c(=O)n(C)c(=O)n3C)cc1 | 1.85%
8 | COc1cc(S(=O)(=O)N2CCOCC2)ccc1NC(=O)COc1ccc(N(C)S(=O)(=O)c2ccc(C)cc2)cc1 | -8.3%
9 | COc1ccc([N+](=O)[O-])cc1NC(=O)COC(=O)/C=C/c1ccco1 | -34%
10 | CCN(CCNC(=O)C1=C(C)C(=O)OC12CCC(C)CC2)c1ccccc1 (stereo unspecified) | 0.38%
11 | O=C(Nc1c(-c2ccccc2)nc2c(Br)cc(Br)cn12)c1ccco1 | -168%
12 | CN(Cc1nc2ccccc2c(=O)[nH]1)Cc1cc(=O)oc2ccc3ccccc3c12 | 10.8%
13 | Cc1cc(NC(=O)c2ccccc2C)no1 | -11.1%
14 | O=C(NCc1cccc(Cl)c1)C1CCC(=O)N(C2CC2)C1 (stereo unspecified) | -4.68%
15 | NC(=O)Cn1c(=O)oc2ccccc21 | 4.87%
16 | Cc1ccc(N/N=C2\COC(C)(C)CC2=O)cc1 | 0.52%
17 | CC(=O)/C(=N\Nc1ccc(Cl)cc1Cl)Sc1cccc2cccnc12 | -3.61%
18 | CCOc1ccc(NC(=O)CN(C)C(=O)Cc2sc(C)nc2-c2ccc(F)cc2)cc1OCC | -1.44%
19 | Cc1cc(C(=O)OCC(=O)Nc2nnc(C(C)C)s2)c2ccccc2n1 | -11.2%
20 | COc1cc(NC(=O)CCNC(=O)Cn2ccc3ccccc3c2=O)cc(OC)c1OC | 5.61%
21 | O=C1OC(Cc2ccccc2)C(c2ccccc2)C1=O (stereo unspecified) | -10.9%
22 | CCCCNS(=O)(=O)c1ccc(S(=O)(=O)n2cnc3ccccc32)cc1 | -2.84%
23 | O=C(NNC1=NCCC1)c1cccc(S(=O)(=O)N2CCCCC2)c1 | 3.17%

Row | SMILES | inhibition
24 | CCCn1nc(NS(=O)(=O)c2ccc(F)cc2)c2cc3ccccc3nc21 | -5.34%
25 | Oc1ccc(/C=N/N(Cc2ccccc2)c2ccccc2)cc1 | 13.8%
26 | Cc1ccc(-n2c(SCC(=O)Nc3ncc(Cl)cc3Cl)nc3ccccc32)cc1 | 3.23%
27 | COc1ccc(CC(N)c2csc(NC(=O)NC(c3ccccc3)c3ccccc3)n2)cc1 (stereo unspecified) | -1.83%
28 | CCN(CC)CCCN1C(=O)C(=O)/C(=C(/O)c2c(C)nc3ccccn23)C1c1ccc(C)o1 (stereo unspecified) | -7.73%
29 | O=C(OCCOCn1cc(Br)c(=O)[nH]c1=O)c1ccccc1 | 1.74%
30 | O=C(NCc1cccc(Cl)c1)C1CCN(c2nnc(N3CCCC3=O)s2)CC1 | 9.68%
31 | CN(C)c1ccnc2sc(C(=O)c3ccccc3)c(N)c12 | 42.8% (active)
32 | CCOCCCNC(=O)C(NC(=O)c1ccccc1O)c1ccccc1 (stereo unspecified) | 46.5% (active)
33 | Cc1cccc(N2CCN(C(=O)CN(C)S(=O)(=O)c3ccc4c(c3)CCC(=O)N4)CC2)c1C | 4.09%
34 | COc1cccc(C2c3[nH]c4ccccc4c3CCN2Cc2cccc(C)n2)c1 (stereo unspecified) | 48.7% (active)
35 | CCCn1c(=O)c(-c2ccccc2)c(O)c2ccccc21 | 44.3% (active)
36 | CC(C)(C)OC(=O)NNc1c2ccccc2nc2ccccc12 | 48% (active)
37 | COc1ccc(/C=C(\C#N)c2c[nH]c3ccccc23)cc1 | 44.5% (active)
38 | O=S(=O)(c1cccc(Cn2nnc(-c3ccc(F)cc3)n2)c1)N1CCOCC1 | -1.01%
39 | CCCCNc1nc2ccccc2nc1NS(=O)(=O)c1cccs1 | 19.1%
40 | Cc1ccc(-n2ncc3c(Nc4cccc(C(=O)O)c4)ncnc32)cc1 | 38.5% (active)
41 | COc1cc2c(cc1NC(=O)COC(=O)/C=C/c1ccccc1)oc1ccccc12 | 29.1%
42 | CN(C)CC/C=C1\c2ccccc2CSc2ccccc21 | 6.08%
43 | COc1cc2c(cc1CNC[C@H]1O[C@@H](n3cnc(C(N)=O)n3)[C@H](O)[C@@H]1O)OCO2 | 0.3%
44 | Cc1ccc(C2=NN(C(=O)COc3ncnc4ccccc34)C(c3ccco3)C2)cc1 (stereo unspecified) | -119%
45 | CN(C(=O)COC(=O)c1cc(-c2ccco2)nc2ccccc12)C1CCS(=O)(=O)C1 (stereo unspecified) | -19.8%
46 | COc1cccc(/C=N/Nc2cc(C)nc(-c3ccccc3O)n2)c1O | 40.2% (active)

Row | SMILES | inhibition
47 | Cc1noc(C)c1CCC(=O)O | -7.17%
48 | COC(=O)C1(O)CC(C(C)C)=NN1C(=O)c1ccc(Cl)cc1 (stereo unspecified) | 10.8%
49 | Cc1ccc(C(CNC(=O)Nc2cccc(C)c2)N2CCN(C)CC2)cc1 (stereo unspecified) | -3.56%
50 | Cc1cccc(OCC(=O)NCCNC(=O)c2cccnc2)c1 | 2.8%
51 | CCOc1ccc2nc(Cl)c(C3CC(c4ccccc4)=NN3C(=O)c3cccs3)cc2c1 (stereo unspecified) | -162%
52 | Cc1cnc(CN(C)C(=O)C2CCC(=O)N(CCc3cccc(F)c3)C2)[nH]1 (stereo unspecified) | -3.06%
53 | COc1cc2ccccc2cc1C(=O)Nc1ccncc1 | 42.2% (active)
54 | COCCNC(=S)N1CCN(C)CC1 | 2.77%
55 | C=CCn1c(COc2ccccc2C)nnc1SCC(=O)O | -1.87%
56 | CC(Oc1ccccc1[N+](=O)[O-])C(=O)N/N=C/c1ccoc1 (stereo unspecified) | -9.94%
57 | COc1ccc(-c2cc3c(c4c2ccn4C)C2CCC3C2)cn1 (stereo unspecified) | -50.3%
58 | CCOc1ccc2[nH]c(C(=O)N/N=C/c3cccc(OC)c3OC)cc2c1 | 45.1% (active)
59 | Cc1cc(C)c(C)c(S(=O)(=O)N2CCN(C(=O)c3ccc4c(=O)n5c(nc4c3)CCC5)CC2)c1C | 20.1%
60 | CC(C)CN(C(=O)COC(=O)c1ccc(Cl)c(N)c1)c1c(N)n(Cc2ccccc2)c(=O)[nH]c1=O | 30.6%
61 | COc1ccc(Cl)cc1NC(=O)CN(C)C(=O)c1ccc2n[nH]nc2c1 | 7.09%
62 | COc1ccc(-n2cc(CN(C)Cc3n[nH]c(=O)[nH]3)c(-c3cccc(F)c3)n2)cc1 | 47.7% (active)
63 | CS(=O)(=O)Nc1cccc(C2=NN(C(=O)c3cccc(F)c3)C(c3cccs3)C2)c1 (stereo unspecified) | -5.27%
64 | O=C(NCc1cccc(Cl)c1)C1=CC=CN2CCS(=O)(=O)N=C12 | 33% (active)
65 | COc1cccc2cc(/C(C)=N/NC(=O)c3ccco3)oc12 | -10.7%
66 | CN(CC(=O)Nc1cccc2c1CCCC2)S(=O)(=O)c1ccc(Cl)cc1 | 7.5%
67 | COc1ccc(Nc2ncc(C(=O)N3CCN(c4ccccc4OC)CC3)c3ccccc23)cc1 | 48.4% (active)
68 | COc1ccc(NC(=O)CCC(=O)N2CCN(S(=O)(=O)c3ccc(C)cc3)CC2)c(OC)c1 | 2.78%
69 | COc1ccc(CNC(=O)C(=O)N2CCC3(CC2)OCCN3S(=O)(=O)c2ccc(C)cc2)cc1 | 4.54%

Row | SMILES | inhibition
70 | O=C(Nc1c(Br)cc2c(c1Br)Cc1ccccc1-2)C(F)(F)F | -31.9%
71 | C=CCn1c(COc2cccc3cccnc23)nnc1SCC(=O)OC | 46.5% (active)
72 | CN(CC(=O)Nc1ccc(F)c(F)c1F)C(=O)C1CC(=O)N(C2CCCC2)C1 (stereo unspecified) | 1.3%
73 | CCC(CC)C(=O)N1CC(=O)Nc2ccc(Br)cc2C1c1ccccc1 (stereo unspecified) | -1.94%
74 | CCOc1ccc(N(C(=O)c2snc(C(N)=O)c2N)C(C(=O)NCC2CCCO2)c2c[nH]c3ccccc23)cc1 (stereo unspecified) | 7.52%
75 | COc1ccc(C2CC(c3cccs3)=NN2C(=O)CSc2nnc(N)s2)cc1OC (stereo unspecified) | -4.71%
76 | CC(C)c1cc(C(=O)N/N=C/c2ccoc2)c(O)c(C(C)C)c1 | 49.1% (active)
77 | COc1cc2cc(C(=O)N/N=C/c3cccc(OC)c3OC)[nH]c2cc1OC | 40.2% (active)
78 | CC(=O)OCC(C)n1c(=O)c2ccccc2n1C(C)=O (stereo unspecified) | 16.7%
79 | COc1ccc(CNC(=O)[C@@H]2CC=C[C@@H]3CCN(C4CC4)C(=O)[C@@H]32)cc1 | 4.74%
80 | COC(=O)C1=CN(C)C=C(C(=O)OC)C1c1ccc(Cl)cc1Cl | 42.5% (active)
81 | CCN1C(=O)/C(=C\N2CCOCC2)SC1=S | -15.3%
82 | Cc1cccn2c(=O)c3cc(C(=O)NCCN4CCOCC4)c(=N)n(Cc4cccnc4)c3nc12 | 68.3% (active)
83 | COC(=O)c1ccc2nc(-c3ccc(Cl)cc3)c(Cc3cccc(F)c3)n2c1 | 25.5%
84 | C1=C(N2CCOCC2)/C(=C/c2nc3ccccc3[nH]2)CC1 | 43% (active)
85 | CC1CCCCC1NC(=O)Cn1cnc2c1c(=O)n(C)c(=O)n2C (stereo unspecified) | 5.44%
86 | Oc1cccc(C2c3[nH]c4ccccc4c3CCN2Cc2cnn(-c3ccccc3)c2)c1 (stereo unspecified) | 25.4%
87 | Cc1cccc2cc3c(N)c(C(=O)N4CCCc5ccccc54)sc3nc12 | -5.05%
88 | COCCn1c(C)cc(C(=O)CSc2nnc(C3CC3)n2C2CC2)c1C | 2.64%
89 | OCC[C@H]1C[C@H](O)[C@@H](O)[C@]2(Cc3ccccc3CO2)O1 | -28.9%
90 | CCOCCCNC(=O)C(NC(=O)CNC(=O)c1ccccc1)c1ccc(OC)cc1 (stereo unspecified) | 0.37%
91 | O=C(O)CCc1nc2cc(Cl)ccc2n(Cc2ccccc2)c1=O | 9.12%
